One may read the inhibition as the relative decrease from the control value, in per cent.

Hit rate of the full screen: of about 190,000 compounds, about 1,300 (0.68%) were called active. Rule as the data show it: active = inhibition above about 50%; inactive = the rest. What follows is part of a selection rich in actives, with near analogues and random picks from the rest.

This assay deals with Mannose-6-phosphate isomerase (Homo sapiens) (UniProt P34949). In words: human PMI inhibitors, high substrate, primary screen, biochemical, fluorescence intensity, high mannose 6-phosphate (AID 1220). The note with it: recombinant PMI enzyme, coupled fluorescence intensity; at 20 µM; active compounds read high.
Mannose-6-phosphate isomerase (Homo sapiens), sequence (P34949 whole entry, looked up): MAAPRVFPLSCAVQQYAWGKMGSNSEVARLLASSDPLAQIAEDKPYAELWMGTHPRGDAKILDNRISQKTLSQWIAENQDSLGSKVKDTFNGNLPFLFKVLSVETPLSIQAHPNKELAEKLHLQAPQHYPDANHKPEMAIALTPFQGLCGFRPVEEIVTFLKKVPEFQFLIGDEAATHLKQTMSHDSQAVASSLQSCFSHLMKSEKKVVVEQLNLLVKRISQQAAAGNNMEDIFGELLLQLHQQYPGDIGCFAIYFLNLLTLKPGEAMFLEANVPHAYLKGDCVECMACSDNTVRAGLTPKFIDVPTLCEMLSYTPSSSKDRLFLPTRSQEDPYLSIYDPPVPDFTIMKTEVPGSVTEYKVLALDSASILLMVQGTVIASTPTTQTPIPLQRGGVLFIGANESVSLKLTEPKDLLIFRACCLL
For `COc1ccccc1C(=O)Nc1cc2cc(Cl)ccc2oc1=O`, the inhibition was -8% (inactive).
Under `O=C(Oc1ccc(Cl)c2cccnc12)N1CCOCC1` stands 8.2% (inactive); under `CN1CCN(C(=O)c2cc(-c3ccco3)on2)CC1`, -11% (inactive).
In the case of `CC(C)C1=CC(=NS(=O)(=O)c2cccc([N+](=O)[O-])c2)C=C(C(C)C)C1=O` it was 59.4% (active); in that of `CC(=O)Nc1ccc2c(c1)C(=O)c1ccccc1C2=O`, -69.9% (inactive); in that of `Cc1cc(C)c(S(=O)(=O)Nc2cccc3nsnc23)c(C)c1`, 19.4% (inactive).
In the case of `Cc1c(Cl)sn(-c2ccc(Cl)cc2)c1=O` it was -4.6% (inactive).
Turning to `O=C(c1ccccc1)c1cc2c(cc1[N+](=O)[O-])OCCO2`, the inhibition is 10.9% (inactive).
Take `CC(C)OP(=O)(c1ccccc1)c1ccccc1`: the inhibition was -8.8% (inactive).
As for `COc1ccc(CC2(CO)CCN(Cc3cccc(OC)c3OC)CC2)cc1`, the inhibition was 6.7% (inactive).
Under `O=C(NCCCN1CCCC1=O)C1CCCO1` (configuration not stated) stands 5.1% (inactive).
In the case of `Cc1ccccc1Nc1nc(N)nc(CN2CCN(Cc3ccc4c(c3)OCO4)CC2)n1` it was -1.7% (inactive); in that of `CCC(C)c1ccc(NC(=S)NCCn2cc(Br)cn2)cc1` (configuration not stated), 14.5% (inactive); in that of `COc1ccc(C2CC2/C(=N/OC(=O)c2cccs2)c2ccccc2)cc1` (configuration not stated), 4.3% (inactive).
Take `COc1ccc(O)c(C=Nc2cc(C)on2)c1`: the inhibition is 23.9% (inactive).
In the case of `O=C1c2cccc3cccc(c23)C(=O)N1c1nccs1` it was 8.2% (inactive).
Under `CN(C)/C=N/C1=C(C#N)C(c2cccs2)c2ccc3ccccc3c2O1` (configuration not stated) stands 55.2% (active).
Consider `O=C(C1CCN(S(=O)(=O)N2CCC3(CC2)OCCO3)CC1)N1CCCCC1`, for which the inhibition is 11% (inactive).
Turning to `O=C(NC1CCCCC1)C(c1ccccc1)N(C(=O)c1cccs1)c1ccc2c(c1)OCO2` (configuration not stated), the inhibition was -2.5% (inactive).
Under `COc1ccc2nc3ccccc3nc2c1NC(=O)c1ccccc1Cl` stands 51.5% (active); under `Cc1noc(C)c1Cn1nc(C(=O)O)c2ccccc2c1=O`, 1.4% (inactive).
Take `O=C(NC1=C(Nc2ccc(Cl)cc2)C(=O)c2ccccc2C1=O)c1ccccc1`: the inhibition was 58% (active).
In the case of `NC(=O)NC(=O)CC1S/C(=N/N=C2/NC(=O)CS2)NC1=O` (configuration not stated) it was 24.9% (inactive); in that of `CCOc1cc(NC(=S)NCC2CCCO2)c(OCC)cc1NC(=O)c1ccc(OC)cc1` (configuration not stated), 35% (inactive); in that of `COc1ccc(CCn2c(N)c(C(=O)NCc3ccco3)c3nc4ccccc4nc32)cc1OC`, 51.6% (active).
Under `CCOC(=O)CNC(=O)CSc1nnc(-c2ccco2)n1N` stands 6.3% (inactive); under `Cc1cccc(NC(=O)CC2SC(=NC3CCCCC3)NC2=O)c1` (configuration not stated), 7.6% (inactive); under `O=C1c2ccccc2C(=O)N1CCN1CCCCC1`, 2.7% (inactive).
As for `CCc1ccc(NC(=S)Nc2cccc3cnccc23)cc1`, the inhibition was 51.5% (active).
On to `c1ccc2c(-n3cccn3)cccc2c1`, for which the inhibition is -0.8% (inactive).
For `CC1(C)CC(CC(=O)O)(c2ccc(F)cc2)CCO1` (configuration not stated), the inhibition was 3% (inactive).
Under `COc1ccccc1/C=N/Nc1cc(N(C)C)nc(N(C)C)n1` stands 63.4% (active).
In the case of `COc1cc(/C=C/C(=O)Nc2cc(S(=O)(=O)N3CCOCC3)ccc2N2CCCC2)cc(OC)c1OC` it was 19.5% (inactive).
Turning to `Cc1nc2c(C(=O)NCc3ccc4c(c3)OCO4)c[nH]n2c(=O)c1Cl`, the inhibition is 7.8% (inactive).
For the compound `CC1=CC(C)(C)N=C(NC#N)N1`, the inhibition was 2.4% (inactive).
In the case of `O=C(CCCC(=O)N1CCc2ccccc21)N1CCc2ccccc21`, the inhibition was -6.6% (inactive).
As to `Clc1nssc1=Nc1ccccc1`, the inhibition is 36.5% (inactive).
For the compound `O=C(Nc1ccc2c(c1)CCC2)Nc1ccc2c(c1)OCO2`, the inhibition was 11% (inactive).
In the case of `Cc1cc(C)cc(OCC(=O)OCCN2C(=O)c3ccccc3C2=O)c1` it was 11.5% (inactive); in that of `CC(=O)Oc1ccc2c(C)cc(=O)oc2c1`, 2% (inactive).
Consider `COCc1cc(C)nc(SCC(=O)Nc2ccccc2C)c1C#N`, for which the inhibition is -4.7% (inactive).
In the case of `Oc1ccc(N=Cc2ccc(OCc3ccccc3)cc2)cc1` it was 58.5% (active); in that of `COc1ccc(CC(=O)NCc2n[nH]c(=S)n2-c2ccccc2)cc1`, -0.6% (inactive); in that of `Cc1ccc(-c2cc(C(=O)O)c3cc(Br)ccc3n2)o1`, -44.6% (inactive).
Under `COc1ccccc1N=C(C)C1=C(O)CSC1=O` stands 54.1% (active); under `CCn1c(CNc2ccc(F)cc2)nnc1SCC(=O)Nc1ccccc1OC`, 4% (inactive).
In the case of `Cc1ccc2nc(NC(=O)c3ccc(-c4nc5ccccc5s4)s3)sc2c1` it was -17.4% (inactive); in that of `N#Cc1cccc(N=Cc2c(O)ccc3ccccc23)c1`, 64.6% (active).
On to `O=C(NC(=S)Nc1cccc2ncccc12)c1cccs1`, for which the inhibition was 67.1% (active).
In the case of `CC(C)(C)P(=O)(CO)c1ccccc1` (configuration not stated) it was 1.7% (inactive); in that of `O=C(COS(=O)c1ccccc1)Nc1cc(Cl)ccc1N1CCOCC1` (configuration not stated), 8.4% (inactive).
In the case of `CC(C)(C)c1ccc2c(c1)N(CC(=O)O)C(=O)CO2` it was -8.3% (inactive).
Under `Cc1ccc(C(=O)CC2(O)C(=O)N(C)c3ccccc32)s1` (configuration not stated) stands 9.4% (inactive); under `COc1ccc(NCc2cc3cc(OC)ccc3[nH]c2=O)cc1`, 30.7% (inactive).
For the compound `Cc1nc(NCC2CC2)c2nnn(Cc3ccccc3)c2n1`, the inhibition was 59.2% (active).
In the case of `Cc1ccc(CN(c2ccc(C(=O)N3CCCC3)cc2)S(C)(=O)=O)cc1` it was -1.2% (inactive); in that of `COc1ccccc1NC(=O)NCC(=O)Nc1c(C)cccc1C`, -13.9% (inactive).
In the case of `Fc1ccc(C2=Nc3cccc4cccc(c34)N2)cc1`, the inhibition is 45.2% (inactive).
Under `CNCC(C)COc1ccccc1OCc1ccccc1` (configuration not stated) stands -5.2% (inactive); under `COc1cc(CC(=O)OCC(=O)Nc2ccc([N+](=O)[O-])cc2)cc(OC)c1OC`, 5.9% (inactive); under `CCCCN(CCCC)C(=S)NC(=O)c1ccccc1Cl`, 7.7% (inactive).
With `O=c1c2ccccc2sn1-c1cc(S(=O)(=O)N2CCOCC2)ccc1N1CCOCC1`, the inhibition was 96.3% (active).
Regarding `CC(/C=C/c1ccccc1)=N/NC(=O)CCC(=O)Nc1ccccc1C`, the inhibition is -55.7% (inactive).
For `O=C(C1CCCO1)N(c1ccc(F)cc1)C1C=CS(=O)(=O)C1` (configuration not stated), the inhibition was 52.9% (active).
Under `CC(=O)NC(c1ccccc1)c1cc([N+](=O)[O-])c2cccnc2c1O` (configuration not stated) stands 58% (active).
In the case of `O=C1CC(N2CCN(c3ccccc3)CC2)C(=O)N1c1ccc2c(c1)OCO2` (configuration not stated) it was -2% (inactive).
Under `Cc1cc(C)nc(N/N=C/c2cc3c(cc2[N+](=O)[O-])OCO3)n1` stands 1.3% (inactive).

The values above are taken from PubChem BioAssay AID1220 (Sanford-Burnham Center for Chemical Genomics, 2008).
